# Screening results (PubChem BioAssay)
# The entries come from a sample that favours hits as a whole.
# Dicer processing = inhibitors of Dicer pre-microRNA processing, primary screen, biochemical, cat-ELCCA, chemiluminescence; Endoribonuclease Dicer (Homo sapiens), Q9UPY3; z-score at 25 µM; cat-ELCCA pre-miR-21 Dicer processing; stronger effect = higher value; 6% of 47,000 active; in the data active means z-score above about 3, passing the limit was not always enough;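 further: higher signal means more uncleaved substrate so more Dicer inhibition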
# Numbers stand for hits; – = inactive.
SMILES,Dicer processing
Cc1ccc(N2C(=O)CSC23C(=O)Nc2ccccc23)cc1 (centres undefined),3.8
Cc1ccc(-c2cc(=O)n(-c3nc4ccccc4[nH]3)[nH]2)cc1,–
CC(=O)Nc1ccc(NCN2C(=O)c3ccccc3C2=O)cc1,–
CCCCSc1nnc2[nH]c(=O)cc(N)n12,–
CCOc1cccc(C2c3c(oc4ccccc4c3=O)C(=O)N2c2ccccn2)c1 (centres undefined),5.91
O=C(c1ccncc1)N1CCN(Cc2ccco2)CC1,–
CCCCOC(=O)Nc1nc2ccc(S(C)(=O)=O)cc2s1,4.8
CC(=O)c1sc(-c2cccs2)cc1N,–
CC1=C(C(=O)OCC2CCCO2)C(c2ccccn2)C2=C(CC(C)(C)CC2=O)N1 (centres undefined),–
COc1ccc(N2C(=O)N(c3ccc(OC)cc3)C3CS(=O)(=O)CC32)cc1 (centres undefined),3.9
O=C1CC(c2nc3ccccc3n2Cc2ccc(Cl)cc2)CN1c1ccccc1 (centres undefined),5.9
COc1ccccc1/C=C/c1nc2cc(Cl)ccc2c(=O)o1,–
Cn1c(=O)[nH]c(=O)c2c1nc(NCCCO)n2CCO,–
O=C(O)c1nccnc1C(=O)NC(c1ccccc1)c1ccccc1,–
COc1cc(C2C(C(=O)OCC(C)C)=C(C)NC3=C2C(=O)CC(c2cccs2)C3)ccc1O (centres undefined),–
O=[N+]([O-])c1cc(Br)cc2c1[nH]c1c(Br)cc(Br)cc12,–
Cc1ccc2oc3c(c(=O)c2c1)C(c1cccc(O)c1)N(c1ccccn1)C3=O (centres undefined),–
CC(NCc1ccccc1)c1ccco1 (centres undefined),–
Cc1csc(NC(=O)Nc2cc(C(F)(F)F)cc(C(F)(F)F)c2)c1Cl,–
NS(=O)(=O)c1ccc(Sc2cccs2)s1,–
COc1cc(N=C(N)N=C(N)N)cc(OC)c1,–
COC(=O)c1cc(NC(=O)NC(=O)c2c(Cl)cccc2Cl)ccc1OCS(=O)(=O)c1ccc(Cl)cc1,–
CCCCCOC(=O)C1=C(C)NC2=C(C(=O)CCC2)C1c1ccc(OC)c(OC)c1 (centres undefined),–
O=C1OC(/C=C/c2ccccc2)=NC/1=C/c1cccc2ccccc12,3.5
O=S(=O)(N=S1CCN(c2ccc(C(F)(F)F)cn2)CC1)c1ccc(Cl)cc1,–
SMILES,Dicer processing
N[C@@H](Cc1cc(I)c(Oc2cc(I)c(O)c(I)c2)c(I)c1)C(=O)O,4.34
CCOC(=O)c1nn(-c2ccc(Cl)cc2Cl)cc(Sc2nc(C)c(C)c(C)c2C#N)c1=O,–
O=C(OCCN1CCCCC1)c1cccs1,3.7
CCOC(CN(C(=O)c1ccc(C)cc1)c1ccc(F)cc1)OCC,4.63
Cc1nc(-c2ccccc2)nc(SCc2c(F)cccc2Cl)c1C#N,–
Cc1csc(-c2cn(C(C)C)c(=O)n(CC(=O)NN)c2=O)n1,–
CCOC(=O)c1cc2cc(Cl)ccc2oc1=O,–
COc1cccc(OC)c1CN(C)C(=O)c1cnc(OCC(F)(F)F)cc1C(F)(F)F,–
Cc1ccccc1-c1nc2cc(N)ccc2o1,–
COc1ccc(CN2CCN(Cc3ccc4c(c3)OCO4)CC2)c(OC)c1,–
CCCn1c(=O)c(C#N)nn(-c2ccccc2)c1=O,–
Cc1ccc(C(O)COC2=NCNc3cc(Cl)ccc32)cc1 (centres undefined),–
CCN1CCN(c2nc3c(c(=O)[nH]c(=O)n3C)n2CC(O)COC(C)C)CC1 (centres undefined),–
COc1ccc(-n2[nH]c3[nH]c(-c4ccccc4)cc(=O)c3c2=O)cc1,–
Cc1nc2ccccn2c1-c1csc(Nc2cccc(O)c2)n1,6.5
CN(C)c1nc(Oc2ccc(=O)n(C)n2)nc(N2CCOCC2)n1,–
CN(C)CCN1C(=O)C(=O)/C(=C(/O)c2ccc(Cl)cc2)C1c1ccco1 (centres undefined),–
Nc1nc(-c2ccc(Br)cc2)cc(C(F)(F)F)n1,–
CC1CCCC(C)N1C(=O)Cn1cc(C(=O)C2CCCCC2)c2ccccc21 (centres undefined),–
CCOC(=O)c1noc(-c2cccc([N+](=O)[O-])c2)c1C#N,–
CCOC(=O)C1=C(C)N(C(C)=O)C(SC)=NC1c1ccccc1 (centres undefined),–
COc1ccc(-c2noc(CSc3nc4ccccc4[nH]3)n2)c(OC)c1,–
O=C(Oc1ccc(OC(=O)c2ccco2)c(Cl)c1)c1ccco1,7.4
CC1=CC(C)(C)N2C(=O)C(=O)c3cc(OC(=O)c4ccccc4Br)cc1c32,–
CC(C)OC(=O)CSc1nc2ccccc2[nH]1,–
SMILES,Dicer processing
Cc1cccc(OCCSc2nc3ccccc3n2CCO)c1,5.59
CSc1sc(-c2nc(C)cs2)c(C)c1-c1cnc(SCC(=O)Nc2cccc(C(F)(F)F)c2)nc1,–
CC(C)(C)NC(=O)NC(=O)c1ccc(Oc2ccc(C(F)(F)F)cc2[N+](=O)[O-])cc1,3.8
CCOC(=O)C(Nc1cccc(C)c1)(NS(=O)(=O)c1ccc(C)cc1)C(F)(F)F (centres undefined),–
Cc1ccc(-c2[nH]ncc2Sc2ccc(C(F)(F)F)cn2)cc1,–
CCOC(=O)c1ccc(-n2nc(C(C)(C)C)cc2C(C)(C)C)cc1,–
Cc1cc(S(=O)(=O)c2ccc(Cl)cc2)sc1C(=O)NCC(O)c1ccccc1 (centres undefined),–
O=C1C2C3c4ccccc4C(c4ccccc43)C2C(=O)N1c1ccc(Cl)c(Cl)c1 (centres undefined),–
CCOC(=O)[C@@H](N)Cc1ccc(O)c(O)c1,–
O=C1c2cccc3cccc(c23)C(=O)N1Nc1ccccc1,–
CC1=Nc2cc(Cl)c(Cl)cc2NC(C)(C)C1,7.2
COC(=O)/C(C#N)=C/c1ccc(Cl)cc1Cl,–
Cc1sc2nc(C)n(/N=C/c3ccc4c(c3)OCO4)c(=O)c2c1C,6.4
NN/C(N)=N/C(N)=Nc1cccc(F)c1,–
CCCOC(=O)C1=C(C)NC2=C(C(=O)CC(c3ccccc3OC)C2)C1c1coc2ccccc2c1=O (centres undefined),5.98
CC1CC(N2CNC(=S)NC2)CC(C)(C)C1 (centres undefined),–
COc1ccc(S(=O)(=O)N2CCN(Cc3cc(OC)ccc3OC)CC2)cc1,–
O=S(=O)(NC1CCN(Cc2ccccc2)CC1)c1cccs1,–
Cc1ccc(C2Nc3ccccc3NC3=C2C(=O)CC(c2ccccc2)C3)cc1 (centres undefined),–
CCCc1c(C)c(C#N)c2nc3ccccc3n2c1NCCCn1ccnc1,–
Nc1c(C(=O)c2ccc(Cl)cc2)sc2nsc(SCCN3CCCCC3)c12,–
Fc1ccc(C2=NN(c3ccccc3)C(c3ccc(F)cc3)C2)cc1 (centres undefined),–
COc1cccc(NC(=O)Nc2nnc(COc3ccccc3F)s2)c1,5
O=c1[nH]c2ccccc2c2oc(-c3ccccc3)nc12,–
O=C(Nc1cccc2cccnc12)c1ccco1,–
SMILES,Dicer processing
CN(C)CCCNS(=O)(=O)c1cc(Cl)sc1Cl,–
COc1ccc(Cl)cc1NC(C)=O,–
CSc1nnc(-c2ccc(C)cc2)o1,–
Cc1ccnc(NC(c2ccccc2C)c2ccc3cccnc3c2O)c1 (centres undefined),–
COC(=O)c1csc2c(C(F)(F)F)cc(N3CCN(C(=O)c4cccs4)CC3)nc12,–
CCOC(=O)c1cnc(C(F)(F)F)nc1NNC(=O)c1ccc(Cl)cc1,3.2
COc1ccc(C2C(C(=O)c3cccs3)=C(O)C(=O)N2CCN2CCOCC2)cc1OC (centres undefined),–
COc1ccccc1C1CCN(C(=O)CSc2nnc(NC(=O)c3ccccc3)s2)CC1,–
Cc1cc(N/C=C2\C(=O)c3c(sc(C)c3C)N(C)S2(=O)=O)nc(C)n1,3.6
O=C1c2ccccc2-c2nc3ncnn3c(-c3ccc(F)cc3)c21,–
CCOC(=O)CCc1c(C)nc2c(-c3ccc(F)cc3)c(C)[nH]n2c1=O,–
COc1cc(Cl)c(NS(=O)(=O)c2cc(C(F)(F)F)cc(C(F)(F)F)c2)c(OC)c1,–
